ChEMBL document CHEMBL4513216, “Probing the Open Global Health Chemical Diversity Library for Multistage-Active Starting Points for Next-Generation Antimalarials” (ACS Infect Dis, 2020)
The campaign covered roughly 69,000 compounds. About 8,600 (12%) showed an effect of 50% or more. This is one part of a sample in which strong results are shown more often than they occur.

Test system: Plasmodium berghei
Assay: Screen against P. berghei liver stage (PbLuc), transformed with Luciferase, at 10uM
Assay type: functional, HepG2
Settings: tested at 10 uM

Row | Structure (SMILES) | INHIBITION [%]
1 | CN(C)S(=O)(=O)N1CCN(C(=O)OC(C)(C)C)CC12CCCCC2 | 27.5
2 | Cc1ccccc1CCC(=O)N1CCCC(c2cc(C(N)=O)[nH]n2)C1 (stereo unspecified) | 11.9
3 | Cc1cccc(C)c1OCCCN1CCC(n2cncn2)CC1 | -49.5
4 | O=C1COC2(CCN(S(=O)(=O)C3CC3)CC2)CN1c1ccsc1 | 3.25
5 | CC(CC(=O)c1ccccc1)NC(=O)c1ccon1 (stereo unspecified) | 28.2
6 | CCC(NCCn1cc(C)cn1)C(=O)Nc1cc(C)on1 (stereo unspecified) | 35.4
7 | O=C1CCC2(CCC(NC3CCOCC3)CC2)N1Cc1ccccc1 (stereo unspecified) | -47.9
8 | COC1C[C@@H]2CN(C(=O)c3cc4cccc(F)c4[nH]3)C[C@@H]2C1 (stereo partly specified) | -14.379
9 | Nc1nnc(C2CC(=O)N(c3ccccc3)C2)s1 (stereo unspecified) | 44.9
10 | CCc1nc(C(=O)N2CCN(CC)CC2)nn1-c1ccccc1Cl | 4.52
11 | COC(=O)CNC(=O)Cn1ccc2ccc(F)cc21 | 13.9
12 | O=C(CN1CCCC1Cn1cncn1)NCCC1=CCCCC1 (stereo unspecified) | 27.6
13 | c1cncc(Cc2nnc3n2CCN(CC2CCCNC2)CC3)c1 (stereo unspecified) | 16.3
14 | CCCn1cc(Cl)c(C(=O)N2C[C@@H](O)[C@H](NC(C)=O)C2)n1 | 0.65
15 | CC(=O)N1C[C@H]2CCCN(S(=O)(=O)c3ccc(Cl)s3)[C@H]2C1 | 3.48
16 | CC(C)c1noc(-c2cccc(OCC(N)=O)c2)n1 | -110
17 | Cc1nc(Nc2nncs2)cc(C2CNC2)n1 | 12.75
18 | CCc1nc(C2CCCN2CCS(=O)(=O)c2ccccc2)no1 (stereo unspecified) | 22.007
19 | CCNC(=O)[C@@H]1C[C@@H](NC(=O)c2ccsc2)CN1CCCSC | -16.9
20 | Cc1ncccc1CNCC1CCCN1c1cccnn1 (stereo unspecified) | 7.67
21 | COc1ccc2c(c1)C1(CCN(Cc3cnn(C)c3)CC1)N(C)CC2 | -72
22 | CCC(C)(C)NC(=O)Cn1nc(C)nc1-c1ccccc1 | -31.5
23 | O=C1N(Cc2ccncc2)CCC12CCCN(c1ncc(F)cn1)C2 (stereo unspecified) | 39.5
24 | COc1ccc(OCc2nc(C(=O)N3CCCNC(=O)C3)co2)cc1 | 53.6

Row | Structure (SMILES) | INHIBITION [%]
25 | CC(=O)N1CCC(n2nccc2-c2cnc(NCCO)nc2)CC1 | 33.7
26 | CC1(C)CC(N2CCN(C3CCCC3)C(CCO)C2)CC(C)(C)C1 (stereo unspecified) | -2.98
27 | O=C1NCC2(CCCN(C(=O)c3ccc4c(c3)OCCO4)CC2)O1 (stereo unspecified) | 42.6
28 | Cc1cccc(CN2CCC(c3nnsc3S(C)(=O)=O)CC2)c1 | 18.9
29 | O=C(C[C@@H]1COC[C@H]2CN(C3CCOCC3)C[C@@H]12)Nc1cnccn1 | 42.5
30 | CS(=O)(=O)NCc1nnc2n1CCN(Cc1cccnc1)C2 | 45.1
31 | CC(C(N)=O)N(C)Cc1ccccc1C(F)(F)F (stereo unspecified) | 56.8
32 | CN(C)C(=O)c1cccc(CN2CCN(CCO)CC2)c1 | -170
33 | CC(C)(C)c1n[nH]c(C2CN(C(=O)c3cnc[nH]3)CCO2)n1 (stereo unspecified) | -42.1
34 | CC(Cc1cncs1)Nc1ncnc2cccc(F)c12 (stereo unspecified) | 66.9
35 | CCN(CC)C(=O)c1ccn(COc2c(Cl)cccc2Cl)n1 | 20.9
36 | CN1CCCC2(CCN(Cc3cncn3C3CCCCC3)C2)C1=O (stereo unspecified) | 62.1
37 | CC(O)CN1CCC(CN(C)Cc2cccc(C(=O)N(C)C)c2)CC1 (stereo unspecified) | 21.5
38 | O=C(NC1CCC1)[C@H]1C[C@H]2CN(CC3CC3)C[C@@H]1O2 | 65.3
39 | O=C(c1cc2c([nH]c1=O)CCC2)N1CCCC1c1ccccc1 (stereo unspecified) | -19.7
40 | Cc1ccc(CN2CC[C@H]3[C@H]2CCN3S(C)(=O)=O)s1 | 58.7
41 | CC(=O)N1CCC[C@H]1C(=O)NCCCN(C(C)C)S(C)(=O)=O | 25.4
42 | CCc1nn(C)c(Cl)c1CN1C[C@H](NC(=O)CCO)[C@@H](C(C)C)C1 | 14.8
43 | COc1cc(CNCCC(N)=O)c2c(c1)CC(C)O2 (stereo unspecified) | 49.4
44 | CC(=O)N1CCCN(C(=O)Nc2ccccc2N2CCOC2=O)CC1 | 1.37
45 | CS(=O)(=O)N1C[C@@H]2COC[C@@H](CC(=O)N3CCCCO3)[C@@H]2C1 | 28.2
46 | CNC(=O)[C@H]1C[C@@H]2CN(c3cc(OC)ncn3)C[C@@H]2N1C(C)C | 55.6
47 | COCCS(=O)(=O)NC(C)c1cccc(C)c1C (stereo unspecified) | 48.2
48 | Cc1nc(C2CCCN(C(=O)Cn3ccccc3=O)C2)sc1C (stereo unspecified) | 25.6

Row | Structure (SMILES) | INHIBITION [%]
49 | O=C(O)c1cnc(N2CCC(O)CC2)nc1COc1ccc(F)cc1 | 46.1
50 | Cc1cc(C(=O)N2CC[C@H]3[C@H]2CCN3S(C)(=O)=O)c(C)o1 | 39.4
51 | CNC(=O)Cc1ccc(NC(=O)NC2(c3cccc(F)c3)CC2)cc1 | 9
52 | CSCC(CCO)NC(=O)c1cccc(Cl)c1F (stereo unspecified) | 36.4
53 | O=C(c1ccc(Br)s1)N1CCN(Cc2ccc(OC(F)(F)F)cc2)CC1 | 79
54 | CCn1nc(C)cc1C(=O)N1C[C@H]2CCC[C@@]2(COc2ccccn2)C1 | -36.9
55 | O=C(c1ccc(F)c(F)c1)N1C[C@H]2CNC[C@H]2C1 | 5.04
56 | CCS(=O)(=O)CC(=O)NC(c1ccc(F)cc1)C1CCCC1 (stereo unspecified) | 42.6
57 | c1cncc(-c2ccc3c(c2)CCC32CCN(Cc3nccs3)CC2)c1 | 57.1
58 | O=C(CCNc1ncccn1)N1CCCC(n2cccn2)C1 (stereo unspecified) | 50.3
59 | CC1CCN(CC2CCCN(C(=O)Nc3ccccn3)C2)CC1 (stereo unspecified) | 55
60 | COc1cccc(CN2C[C@@H]3COC[C@]3(COCc3ccncc3)C2)c1 | 28.4
61 | CN(C)CCN1CCOC2(CCN(c3nccs3)CC2)c2ccccc21 | 58.5
62 | Cc1noc(CN2CCCC2c2noc(C3CC3)n2)n1 (stereo unspecified) | 38.5
63 | CC1=CCN(S(=O)(=O)c2cccc(C(=O)N3CCOCC3)c2)CC1 | 37.1
64 | Cc1nc(NCc2nonc2C)cc(C(C)Cn2nc(C)c(C)c2C)n1 (stereo unspecified) | 43.8
65 | COc1cc(-c2cc(-c3ccn(C)c3)nc(N)c2C#N)cc(OC)c1O | 71.2
66 | Cn1cc(C(=O)N2CCSc3ccccc32)ccc1=O | 33.8
67 | CCS(=O)(=O)NC[C@]12COC[C@H]1CN(Cc1ccsc1)C2 | 53.9
68 | O=C(c1n[nH]c2c1CCN(Cc1nccs1)C2)N1CCCC1 | 18.1
69 | CNC(=O)c1ccc(CN(C)c2ccc(C(F)(F)F)cn2)cc1 | 58.3
70 | COc1ccc(Cl)cc1C(=O)N1CCOC2(CNCCOC2)C1 (stereo unspecified) | 16.8
71 | Cc1ccc(CN2CC[C@H]3[C@H](CO[C@H]3CN(C)C)C2)o1 | 13.1
